Screening data deposited in PubChem BioAssay by National Center for Advancing Translational Sciences (NCATS).
A selection: hits, their analogues and other compounds. The true share with any hit is near 8.3%.
LASV entry inh: qHTS for Inhibitors of binding or entry into cells for Lassa Virus; Lassa virus pseudotype entry inhibition, cell reporter; Potency, µM (titrated, usually from 37.9 µM), for the others: at the top dose activity change, negative = inhibition, hits mostly inhibitors; 300,000 compounds, 1.2% hits; calls by dose curve; tested in HEK293 cells; also: potency is read from the fitted curve at half-maximal effect; nearly all actives have a fitted effect of over 50% in size
FMDV antiviral: High Throughput Screening for Foot and Mouth Disease Virus Antivirals; AID 1159524, 2015; 410,000 compounds, 1.2% hits; FMDV antiviral cell-based qHTS; Potency, µM (top dose mostly 57.9 µM), without a hit: at the top dose activity change, negative = inhibition, most hits filed as inhibitors; calls by dose curve; tested in HEK293T cells; also: read-out not given here; potency is read from the fitted curve at half-maximal effect; nearly all actives have a fitted effect of over 45% in size
HCMV inh: qHTS Assay for inhibitors of the human cytomegalovirus (HCMV); HFF cells, HCMV-luciferase reporter, 72 h; hits give low values; activity change, negative = inhibition, % at 57.5 µM; 410,000 compounds, 4.5% hits; in the data active = activity change below about -60%; inconclusive = no clear call, values can overlap the other calls; inactive = above about -39%
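Human foreskin fibroblasts infected with luciferase-reporter HCMV at MOI 1 PFU/cell, compounds at two doses. Luciferase measured 72 h post infection; normalized to buffer-only basal and Salinomycin (10uM) controls.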
FBPA Giardia inh: qHTS Assay for Inhibitors of Fructose-1,6-bisphosphate Aldolase from Giardia Lamblia | purified Giardia FBPA | 290,000 compounds, 0.71% hits | AID 2451, 2010 | Potency, µM (titrated, usually from 59.6 µM), without a hit: top-dose activity, negative = inhibition, actives largely listed as inhibitors; also: potency is read from the fitted curve at half-maximal effect; nearly all actives have a fitted effect of over 55% in size
Target sequence (A8B2U2 whole entry, looked up): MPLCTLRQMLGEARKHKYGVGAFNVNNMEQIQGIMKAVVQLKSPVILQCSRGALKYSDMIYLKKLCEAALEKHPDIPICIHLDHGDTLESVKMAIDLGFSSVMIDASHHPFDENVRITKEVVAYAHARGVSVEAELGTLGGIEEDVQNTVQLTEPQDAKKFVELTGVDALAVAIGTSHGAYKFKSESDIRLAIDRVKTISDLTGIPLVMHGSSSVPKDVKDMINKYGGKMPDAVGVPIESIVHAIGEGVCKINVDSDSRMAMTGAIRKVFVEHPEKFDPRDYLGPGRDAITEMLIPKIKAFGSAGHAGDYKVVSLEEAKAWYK
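40 nM FBPA preincubated 10 min at RT with compound (up to 57.5 uM final), then substrate plus GAPDH/TPI/NAD/arsenate coupling and diaphorase/resazurin added. Fluorescence read after 20 min at RT, 525/598 nm.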
HCV inh: qHTS Assay for Inhibitors of Hepatitis C Virus (HCV). Huh7.5.1 HCVcc-Cre infection, luciferase reporter, 44 h. Potency, µM (titrated, usually from 41.8 µM), without a hit: top-dose activity change, negative = inhibition, actives largely listed as inhibitors. 340,000 compounds, 3.4% hits. AID 651820, 2012; also: potency is read from the fitted curve at half-maximal effect
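Seed cells (1,000/well) for 4 h; treat with compound and infect with HCVcc-Cre, moi about 0.5. Incubate 44 h, then detect luciferase activity.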
Marburg entry inh: qHTS for inhibitors of binding or entry into cells for Marburg Virus; Marburg virus pseudotyped entry inhibition, cell reporter; Potency, µM (top dose mostly 37.8 µM), inactives show at the top dose activity change, negative = inhibition, most hits filed as inhibitors; 300,000 compounds, 1.8% hits; AID 540276, 2011; calls by dose curve; tested in HEK293 cells; also: potency is read from the fitted curve at half-maximal effect
An asterisk follows results filed as active; ? = inconclusive; / = not tested or not shown; [ ] = remark or other dose. Unless noted, calls follow the shape of the dose curve; as a rule, active = well fitted curve in the direction sought with a large enough effect; inconclusive = small, poorly fitted or top-dose-only effect, or another doubt; inactive = no such curve, though single readings can be large; an effect the other way counts as inactive or inconclusive. % is scaled to controls: 0 for no effect and ±100 for the full control effect.

SMILES	LASV entry inh	FMDV antiviral	HCMV inh	FBPA Giardia inh	HCV inh	Marburg entry inh
O=Cc1cn(Cc2ccc([N+](=O)[O-])cc2)c2ccccc12	10µM*	?	38	-2%	9%	?
Fc1ccc(Nc2ncncc2-c2ccoc2)cc1	/	-18%	/	-10%	/	/
CCCCNc1nc(C)nc2c1nc(-c1ccccc1)n2CCN1CCCCC1	/	/	/	1%	/	/
CCN(c1cc(C)cc(C)c1)S(=O)(=O)c1nnc(NC(=O)C(C)C)s1	-20%	13%	-77*	-12%	-9%	?
Cc1ccccc1OCCCCn1nnc2sc3c(c2c1=O)CCC(C)C3 (centres undefined)	?	0%	15	/	/	0%[46.1 µM]
CC1(C)C2CCC(C2)C1C/C=N/NC(N)=S (centres undefined)	1%	?	-73*	-19%	-5%	?
O=C(NCc1ccc2[nH]c3c(c2c1)CCCC3)c1ccc(S(=O)(=O)N2CCCC2)cc1	?	0%	-79*	-3%	?	-4%
O=C1CC(c2ccccc2)CC(O)=C1C=Nc1ccccc1O (centres undefined)	/	31%	-75*	0%	-14%	/
COC(=O)[C@H](COC(C)(C)C)NC(=O)O[C@H]1C(=O)c2cc(OC)ccc2O[C@@H]1c1ccc(OC)c(Br)c1	/	/	/	0%	/	/
CCOc1ncccc1C(=O)N1CCN(c2cccc(C)c2C)CC1	?	?	-96*	2%	?	?
CC[C@H](C)[C@@H](NC(=O)O[C@@H]1C(=O)c2ccc(OC)cc2O[C@H]1c1cccc(C(F)(F)F)c1)C(=O)OC	/	/	/	1%	/	/
Cc1cc(Cl)ccc1OCC(=O)N1CCOc2ccc(CN3C[C@@H](C)O[C@@H](C)C3)cc2C1	/	-20%	/	/	/	/
Cc1ccc(S(=O)(=O)NC(=O)ON=Cc2ccc3c(c2)OCO3)cc1	/	/	-98*	/	/	/
COc1ccc(-c2ccccc2C2C3C=CCCC3(C)C(=O)N2Cc2ccccc2)cc1 (centres undefined)	/	/	/	-4%	/	/
CCOc1ccc(C2C(C(N)=O)=C(C)Nc3nc(SCc4ccccc4)nn32)cc1 (centres undefined)	?	1%	4	/	/	-3%[46.1 µM]
COc1cccc(NC(=O)c2cnc(SCC(=O)NCc3ccc4c(c3)OCO4)n(C)c2=O)c1	-11%	?	-26	/	-6%	21%
Nc1c(C(=O)C2CC2)sc2nc(-c3ccccc3)cc(C(F)(F)F)c12	-14%	23%	-77*	-5%	-26%	?
Cc1cc(Br)ccc1NC(=O)c1ccc(NS(=O)(=O)c2c(C)noc2C)cc1	?	-22%	-15	/	/	11%[46.1 µM]
CCC(C)Nc1nc(-c2cccc(OC)c2O)nc2ccccc12 (centres undefined)	?	28µM*	55	-17%	2.5µM*	?
O=C1c2ccccc2S(=O)(=O)c2cc(C(=O)N3CCN(c4ccccc4)CC3)ccc21	/	-12%	47	/	-12%	/
Cc1ccc(-n2nc3c(N4CCC(C(=O)NCc5ccccc5C)CC4)nnc(C)c3c2C)cc1	/	-18%	/	3%	6.3µM*	/
C=CCOC(=O)[C@H](C#N)c1nc2ccccc2nc1N1CCC(C(=O)OCC)CC1	/	/	/	/	/	-4%
O=C1C2Cc3c([nH]c4ccccc34)C(c3ccccc3)N2C(=O)C2Cc3c([nH]c4ccccc34)C(c3ccccc3)N12 (centres undefined)	/	/	/	-5%[12.9 µM]	/	?
CC(C)[C@H](NC(=O)OCc1ccccc1)C(=O)OCC(=O)N1CCN(c2ccccc2)CC1	?	0%	-10	/	-12%	11%
COc1ccccc1CNC(=S)Nc1ccc(F)cc1	-39%[46.1 µM]	41%	-25	9%	-25%	-15%[46.1 µM]
SMILES	LASV entry inh	FMDV antiviral	HCMV inh	FBPA Giardia inh	HCV inh	Marburg entry inh
O=C(N/N=C/c1ccccc1O)c1ccc2c(c1)OCO2	?	-14%	-92*	-17%	5.6µM*	5µM*
O=C1C=C(Nc2cccc3cccnc23)c2ccccc2C1=O	0%[46.1 µM]	28µM*	-75*	1.6µM*	?	?
COC(=O)c1ccc(NC(=O)c2nn(C)c3c2COc2ccccc2-3)cc1	?	?	-71*	/	/	?
CCCCCc1c(-c2cccc(OC)c2)ncn1CCc1ccccc1OC	/	28µM*	-95*	/	/	/
O=C(Nc1ccc2c(c1)CCC2)Nc1ccccc1F	/	-5%	111	/	?	/
CCOC(=O)C1=C(c2ccccc2)N=c2s/c(=C\c3ccc(O)cc3)c(=O)n2C1c1cccs1 (centres undefined)	16µM*	25µM*	45	-14%	10µM*	?
COCCNC(=O)c1cn(C2CCN(C3CCCC3)CC2)nn1	/	-2%	/	/	/	/
N#Cc1cc(-c2ccc(Cl)cc2)cn(Cc2c(Cl)cccc2Cl)c1=O	-3%	-9%	-89*	5%	4%	-1%
COc1ccc(N2CCN(C(=O)CCCOc3cc(=O)n(C)c4ccccc34)CC2)cc1	9%	?	136	0%	-11%	?
CCOC(=O)c1c(NC(=O)COC(=O)Cc2c[nH]c3ccccc23)sc(C(=O)N(C)C)c1C	19%	-23%	32	/	14µM*	4%[46.1 µM]
Cc1ccc(-n2c(C)cc(C(=O)NS(=O)(=O)c3ccc(C)cc3)c2C)cc1	4%[46.1 µM]	9%	-19	?	5%	-5%[46.1 µM]
CCOC(=O)c1c(S(=O)(=O)N2CCCC(C(=O)Nc3ccc(OCC)cc3)C2)c(C)n(C)c1C (centres undefined)	22%[46.1 µM]	-7%	14	/	/	/
CC(C)(C)N=Cc1cc(-c2ccccc2)sc1O	0%	58%	30	-2%	10µM*	?
Cc1cc(C)cc(OCC(=O)Nc2ccc(N3CCN(C(=O)c4ccco4)CC3)cc2)c1	-10%	/	-12	9%	?	-26%
COc1ccccc1C=NNC(=O)NN=Cc1ccccc1OC	-6%[46.1 µM]	14%	-38	/	?	-4%[46.1 µM]
CNCCC[C@]12CC[C@H](C3=C1CCCC3)C1CCCCC12 (some centres undefined)	/	/	/	/	/	4.6µM*
FC(F)(F)c1cccc(-c2n[nH]c3ccnc(-c4ccsc4)c23)c1	/	/	-60*	/	/	/
COc1cc(/C=C(/C#N)c2ccc(C)cc2)ccc1Oc1ccc([N+](=O)[O-])cn1	4%	/	20	6%	10µM*	-9%
CCOC(=O)c1cc(S(=O)(=O)N2CCN(c3ccc(C(C)=O)cc3)CC2)[nH]n1	11%[46.1 µM]	-3%	15	/	/	/
